# Test results from PubChem BioAssay (NCATS).
# Results filed as inconclusive are left out. A call without a number means that no potency is given here. Active and inactive are the calls of the source. Unless noted, calls follow the shape of the dose curve; as a rule, active = well fitted inhibition curve with a large enough effect; inconclusive = small, poorly fitted or top-dose-only effect; inactive = no such curve, though single readings can be large or run the other way.
# How the values were obtained:
# [1] = qHTS assay for measurement of the activity of small molecule inhibitors on Zika virus induced Caspase-3 activity in human iPSC derived neural progenitor cells (hNPCs) (AID 1224857); also: nearly all actives have a fitted effect of over 65% in size
# Method in brief: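 Values are percent inhibition of virus-induced caspase-3/7 signal, scaled between uninfected cells and ZIKV-infected cells. Infection used 2 FFU/cell for 6 h after 1 h compound exposure.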
# [2] = qHTS assay for measurement of the activity of small molecule inhibitors on Zika virus induced Caspase-3 activity in human astrocytoma cells (AID 1224859)
# Method in brief: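 Compound added 1 h pre-infection; ZIKV 2 FFU/cell on SNB-19 cells, 6 h, 37 C/5% CO2. Caspase-Glo 3/7 luminescence; values as % inhibition of ZIKV-induced caspase activity.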
# [3] = biological target: Atrial natriuretic peptide receptor 1 (Homo sapiens) (UniProt P16066); assay: Natriuretic polypeptide receptor (hNpr1) antagonism - Pilot screen (AID 1347049; calls by dose curve;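 also: agonist-evoked cGMP luminescence read 20 min after hNppA addition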; also: potency is read from the fitted curve at half-maximal effect)
# Atrial natriuretic peptide receptor 1 (Homo sapiens), sequence (P16066 whole entry, looked up): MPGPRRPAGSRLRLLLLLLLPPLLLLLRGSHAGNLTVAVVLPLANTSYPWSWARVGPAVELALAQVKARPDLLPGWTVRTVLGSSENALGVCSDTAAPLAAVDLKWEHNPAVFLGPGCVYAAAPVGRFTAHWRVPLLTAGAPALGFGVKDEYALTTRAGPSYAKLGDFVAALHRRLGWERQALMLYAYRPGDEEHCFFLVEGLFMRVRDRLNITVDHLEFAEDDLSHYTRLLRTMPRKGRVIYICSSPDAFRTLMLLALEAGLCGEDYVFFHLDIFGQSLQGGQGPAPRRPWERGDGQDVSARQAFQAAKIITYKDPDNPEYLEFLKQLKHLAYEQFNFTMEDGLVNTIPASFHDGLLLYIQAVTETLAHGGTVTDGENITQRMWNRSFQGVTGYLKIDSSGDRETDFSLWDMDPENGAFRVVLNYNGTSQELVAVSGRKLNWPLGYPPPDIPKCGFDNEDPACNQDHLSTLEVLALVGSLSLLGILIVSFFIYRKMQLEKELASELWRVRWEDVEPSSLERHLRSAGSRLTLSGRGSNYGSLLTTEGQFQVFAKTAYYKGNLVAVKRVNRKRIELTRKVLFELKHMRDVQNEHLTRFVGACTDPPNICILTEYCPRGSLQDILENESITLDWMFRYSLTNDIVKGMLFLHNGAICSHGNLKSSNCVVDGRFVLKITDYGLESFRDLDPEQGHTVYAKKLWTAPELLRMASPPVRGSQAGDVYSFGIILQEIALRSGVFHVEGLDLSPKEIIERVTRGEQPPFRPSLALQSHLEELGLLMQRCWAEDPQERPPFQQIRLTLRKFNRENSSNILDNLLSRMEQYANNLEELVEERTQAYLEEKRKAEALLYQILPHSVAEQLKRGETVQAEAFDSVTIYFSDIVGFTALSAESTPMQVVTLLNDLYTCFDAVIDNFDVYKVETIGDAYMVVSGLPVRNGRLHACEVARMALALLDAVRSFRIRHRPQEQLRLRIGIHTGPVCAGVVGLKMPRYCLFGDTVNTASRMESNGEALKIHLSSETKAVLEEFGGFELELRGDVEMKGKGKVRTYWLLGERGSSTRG
# Method in brief: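 HEK293 cells co-expressing hNpr1 and the GloSensor pGS-40F cGMP luciferase sensor were preloaded with 2% GloSensor reagent for 2 h. Compounds were added for 30 min at room temperature, then cells were stimulated with 0.1 nM hNppA for 20 min before luminescence readout.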
# [4] = biological target: Atrial natriuretic peptide receptor 2 (Homo sapiens) (UniProt P20594); assay: Natriuretic polypeptide receptor (hNpr2) antagonism - Pilot subtype selectivity assay (AID 1347050; calls by dose curve; also: potency is read from the fitted curve at half-maximal effect)
# Atrial natriuretic peptide receptor 2 (Homo sapiens), sequence (P20594 whole entry, looked up): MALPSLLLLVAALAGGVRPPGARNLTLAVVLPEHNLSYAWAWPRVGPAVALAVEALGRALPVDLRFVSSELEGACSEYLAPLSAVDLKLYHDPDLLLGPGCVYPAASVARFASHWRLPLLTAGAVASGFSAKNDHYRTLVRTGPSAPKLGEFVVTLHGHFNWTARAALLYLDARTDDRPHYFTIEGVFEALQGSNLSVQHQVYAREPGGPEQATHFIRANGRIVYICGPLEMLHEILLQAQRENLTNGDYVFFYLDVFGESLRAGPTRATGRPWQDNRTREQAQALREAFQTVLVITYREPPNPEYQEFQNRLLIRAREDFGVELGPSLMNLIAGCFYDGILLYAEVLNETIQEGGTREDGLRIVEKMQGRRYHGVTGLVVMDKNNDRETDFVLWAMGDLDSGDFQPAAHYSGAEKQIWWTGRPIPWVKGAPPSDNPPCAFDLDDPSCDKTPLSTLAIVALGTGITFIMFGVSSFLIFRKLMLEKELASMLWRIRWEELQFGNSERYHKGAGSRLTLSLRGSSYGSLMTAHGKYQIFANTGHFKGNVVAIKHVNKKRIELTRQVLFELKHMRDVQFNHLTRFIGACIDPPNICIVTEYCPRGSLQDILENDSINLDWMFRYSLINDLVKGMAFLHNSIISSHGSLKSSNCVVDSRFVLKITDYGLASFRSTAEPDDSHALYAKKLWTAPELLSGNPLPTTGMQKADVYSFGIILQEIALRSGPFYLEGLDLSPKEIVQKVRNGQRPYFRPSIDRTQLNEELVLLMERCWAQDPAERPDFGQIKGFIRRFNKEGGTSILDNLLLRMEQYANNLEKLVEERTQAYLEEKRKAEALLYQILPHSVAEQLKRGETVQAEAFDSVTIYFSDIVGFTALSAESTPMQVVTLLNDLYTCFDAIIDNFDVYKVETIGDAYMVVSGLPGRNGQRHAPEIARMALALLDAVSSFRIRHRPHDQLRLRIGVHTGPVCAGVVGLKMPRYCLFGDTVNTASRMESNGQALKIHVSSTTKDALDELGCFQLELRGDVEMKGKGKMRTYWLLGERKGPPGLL
# Method in brief: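 cGMP-sensor HEK293/hNpr2 cells; 2% GloSensor reagent 2 h RT; compounds 30 min; baseline luminescence read; 1 nM hNppC agonist 20 min RT; final luminescence read by CCD camera. Antagonism = reduced post-agonist signal.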
Compound,Potency [1],Potency [2],Potency [3],Potency [4]
O=C(O)c1cc(=O)cc(C(=O)O)[nH]1,inactive,inactive,inactive,inactive
CC(C)NC[C@H](O)COc1cccc2ccccc12,inactive,inactive,inactive,inactive
CCCCCCN(CCCCCC)C(=O)Cc1c(-c2ccc(F)cc2)[nH]c2ccccc12,inactive,inactive,inactive,inactive
CC[n+]1c(/C=C/C=C2/N(C)c3ccccc3C2(C)C)sc2ccccc21,inactive,inactive,213 nM (active),233 nM (active)
